Assay results: PubChem BioAssay AID1063 (University of Pittsburgh Molecular Library Screening Center, 2008)
Hit rate of the full screen: of about 200,000 compounds, about 18,000 (9%) were called active. Rule as the data show it: active = inhibition above about 50%; inactive = the rest. The full list was thinned out, with actives kept by preference.

Assay: antileishmanial activity against promastigotes – primary screen (AID 1063);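 also: promastigotes grown with compound for 44 hours at 28 °C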
Conditions: Leishmania major promastigotes, resazurin fluorescence viability; at 10 µM; active compounds read high

Row | SMILES | inhibition
1 | COc1ccc(C)cc1NC(=O)CSc1nnc(CC(=O)Nc2ccccc2F)n1C | -0.88% (inactive)
2 | CC(=O)c1ccc(NC(=O)C(C)N(C)CC(=O)Nc2ccccc2Cl)cc1 (stereo not drawn) | 12.8% (inactive)
3 | Cn1cnc([N+](=O)[O-])c1Sc1ccccc1 | 51.5% (active)
4 | CN1/C(=C\C(=O)c2cccnc2Cl)C(C)(C)c2ccccc21 | 55.5% (active)
5 | O=C1CSC(c2ccccc2)N1c1nc(-c2ccc(Cl)cc2Cl)cs1 (stereo not drawn) | -6.37% (inactive)
6 | Cn1c(=O)c2c(nc(N3CCCCCC3)n2CC(=O)c2ccc(Br)cc2)n(C)c1=O | -0.4% (inactive)
7 | Cc1ccc(N/N=C2\COC(C)(C)CC2=O)cc1 | 0.62% (inactive)
8 | Cc1ccc(NC(=S)N(CCCN2CCC(C)CC2)Cc2ccco2)cc1 | 37.4% (inactive)
9 | CC(C(=O)O)n1cnc2sc3c(c2c1=O)CCCC3 (stereo not drawn) | -4.65% (inactive)
10 | CCCOc1ccc(C(=O)C(CCC(CNCC)C(=O)c2ccc(OCCC)cc2)CNCC)cc1 (stereo not drawn) | 100% (active)
11 | C/C(=N\OC(=O)c1ccccc1)c1c(C)nc2cc(C)ccn12 | 5.76% (inactive)
12 | C=CCNc1scc(-c2ccccc2)[n+]1CC=C | 9.84% (inactive)
13 | CC(C)Oc1ccc(CCc2nnc(SCC(=O)O)n2-c2ccccc2)cc1 | -8.77% (inactive)
14 | Cc1ccc(N(NC(=O)C(C)(C)O)C(=O)c2ccccc2)cc1C | -3.54% (inactive)
15 | CCOC(=O)N1CCN(C(=O)Cn2cnc3ccccc3c2=O)CC1 | -4.19% (inactive)
16 | COC(=O)COc1ccc(S(=O)(=O)N2CCOCC2)cc1 | -7.05% (inactive)
17 | Cc1ccnc(NC(=O)CCC(=O)N(CC(=O)NCCc2ccccc2)Cc2cccs2)c1 | -4.68% (inactive)
18 | O=C(CSc1cccc2cccnc12)N/N=C/c1cccnc1 | 101% (active)
19 | Oc1cccc(C2c3[nH]c4ccccc4c3CCN2Cc2cnn(-c3ccccc3)c2)c1 (stereo not drawn) | -0.63% (inactive)
20 | C/[N+]([O-])=C\c1ccc([N+](=O)[O-])o1 | 98.5% (active)
21 | Cc1ccc(NC(=O)c2ccc(S(=O)(=O)NCC3CCCO3)cc2)cc1C (stereo not drawn) | 12.2% (inactive)
22 | CCOc1ccc(/C=C(/NC(=O)c2ccccc2)C(=O)NCCC(=O)O)cc1 | -5.96% (inactive)
23 | O=C(CCCCn1c(=O)[nH]c2ccccc2c1=O)NCc1ccc2c(c1)OCO2 | 4.03% (inactive)
24 | CCOC(=O)COc1ccc(Cl)cc1C1NC(=O)NC(C)=C1C(C)=O (stereo not drawn) | 0.61% (inactive)

Row | SMILES | inhibition
25 | CCn1c2ccccc2c2cc(NC(=O)COC(=O)c3ccccc3Br)ccc21 | -2.86% (inactive)
26 | N=c1n(CCc2ccccc2)c2ccccc2n1Cc1ccccc1F | 97.3% (active)
27 | Cc1cc(O)c(NC(=O)c2ccc(C)c([N+](=O)[O-])c2)cc1C | 1.25% (inactive)
28 | CCCCOc1ccc(C(=O)NCc2ccco2)cc1 | -3.02% (inactive)
29 | COc1cc2[nH]c(=S)n(Cc3ccc(F)cc3)c(=O)c2cc1OC | -5.46% (inactive)
30 | CC(=O)Nc1ccc(NC(=S)NC(=O)/C=C/c2ccccc2)cc1 | -1.29% (inactive)
31 | CCOc1ccc(C(=O)NC2CCN(C(=O)Nc3ccccc3OC)CC2)cc1 | -1.82% (inactive)
32 | COc1ccccc1NC(=O)CSc1nnc(-c2ccoc2C)n1CCc1ccccc1 | 76.2% (active)
33 | COc1ccc(NC(=O)CSc2nnc(-c3ccccc3F)n2C2CC2)cc1S(N)(=O)=O | 2.82% (inactive)
34 | Cc1ccc(S(=O)(=O)NCCN2CCOCC2)cc1C | -7.43% (inactive)
35 | COc1ccc([N+](=O)[O-])cc1NC(=O)CC1SC(=Nc2cccc(C)c2C)N(/N=C(\C)c2ccc(C)cc2)C1=O (stereo not drawn) | 30.7% (inactive)
36 | O=C(/C=C/c1cccc([N+](=O)[O-])c1)NCCSCc1ccco1 | 59.6% (active)
37 | C=CCNC(=O)COC(=O)CNC(=O)c1cc(Cl)cc([N+](=O)[O-])c1 | 7.34% (inactive)
38 | Cc1cccc(C)c1NC(=S)N(Cc1cccnc1)Cc1ccccc1Cl | 93.8% (active)
39 | CCOc1ccc(-c2nnc(-c3ccco3)o2)cc1 | 2.35% (inactive)
40 | N#Cc1ccccc1-n1c(N)c(C(=O)N2CCCC2)sc1=S | 52.1% (active)
41 | Cn1c(=N)n(CC(O)c2cccs2)c2ccccc21 (stereo not drawn) | 1.42% (inactive)
42 | Cc1ccc(C)c(S(=O)(=O)N2CCN(CC(=O)Nc3ccc([N+](=O)[O-])cc3)CC2)c1 | 26.5% (inactive)
43 | Cn1nnnc1SCC(=O)Nc1nc2ccccc2s1 | -3.39% (inactive)
44 | Cc1ccc(C(=O)N2CCN(S(=O)(=O)N3CCOCC3)CC2)cc1 | -2.24% (inactive)
45 | CC(=O)NC(NC(=S)Nc1c(C)n(C)n(-c2ccccc2)c1=O)C(Cl)(Cl)Cl (stereo not drawn) | -10.3% (inactive)
46 | COc1ccc(CNC(=O)COC(=O)/C=C/c2ccc(S(=O)(=O)N3CCOCC3)cc2)cc1 | 2.59% (inactive)
47 | O=[N+]([O-])c1ccc(N2CCNCC2)cc1NCc1cccnc1 | -1.11% (inactive)
48 | CC1CN(c2nc(-c3ccccc3)nnc2-c2ccccc2)CC(C)O1 (stereo not drawn) | 5.94% (inactive)
